In the library only some 19% were active in any assay of this set; here they are far more common.
TDP1 cell CPT: DT40-hTDP1 cell growth loss with CPT; actives 12% (n = 420,000); Potency, µM (top dose mostly 46.2 µM), for the others: at the highest dose activity change, negative = growth inhibition, actives largely listed as inhibitors; chicken DT40 Tdp1-/-;hTDP1 cells + 20 nM CPT, ATP luminescence, 48 h; note: potency is the fitted concentration of half-maximal effect; % is set by controls: 0 for no effect and ±100 for the full control effect; nearly all actives have a fitted effect of over 55% in size
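Chicken DT40 Tdp1-/- cells stably complemented with human TDP1 were seeded at 400 cells/well in medium containing 20 nM camptothecin, exposed to pin-transferred compounds, and grown at 37 °C for at least 48 hr. Viability was read as ATP luminescence.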
Chronic BCR inh: chronic active BCR signaling inhibition; ABC-DLBCL IkBa-CBG/CBR reporter, luminescence ratio, 4 h; Potency, µM (top dose mostly 46.1 µM), for the others: at the highest dose activity change, negative = inhibition, actives largely listed as inhibitors; AID 493014; actives 0.05% (n = 340,000); active = well fitted inhibition curve with a large enough effect in the signal ratio, with a control signal flat, not every such curve was filed as active; inconclusive = small, poorly fitted or top-dose-only effect, or effect the other way, or a change in a side signal; the % refers to the signal ratio;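 note: potency is the fitted concentration of half-maximal effect; plate controls were basal doxycycline-induced cells for no effect and cells given 10 µM MG132 for full effect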
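Cell line TMD8 (human ABC DLBCL), stably expressing tet-inducible CBG68-IkBa fusion and CBR; IMDM/0.5% FBS; cpd up to 46 uM; dox induction, 4 h, 37C/5% CO2; dual luminescence; green/red ratio; MG132 control.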
TDP1 cell noCPT: qHTS for Inhibitors of human tyrosyl-DNA phosphodiesterase 1 (TDP1): qHTS in cells in absence of CPT. actives 15% (n = 420,000). AID 686978, 2013. Potency, µM (series often up to 46.2 µM), for the others: at the highest dose activity change, negative = growth inhibition, hits mostly inhibitors. DT40 Tdp1-/- hTDP1 cells, no CPT, ATP luminescence, 48 h; note: potency is the fitted concentration of half-maximal effect; % is set by controls: 0 for no effect and ±100 for the full control effect; nearly all actives have a fitted effect of over 55% in size
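Compound effects on proliferation are scored in DT40 Tdp1-/-;hTDP1 cells in the absence of CPT. ATP levels (CellTiter-Glo luminescence) are recorded after a ≥48 hr, 37 °C incubation.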
IL-1B inflam inh: blocks inflammasome-driven IL-1 beta release | THP-1 LPS/ATP IL-1B secretion, AlphaLISA, 16 h; stronger effect = lower value | activity change, % at 57.5 µM | actives 4.7% (n = 360,000) | AID 743279; in the data active = activity change below about -50%; inconclusive = mostly about -30% to -49%; note: % is set by controls: 0 for no effect and ±100 for the full control effect
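THP-1 cells pretreated 1 hr with compounds (up to 57.5 uM final), then stimulated with LPS (250 ng/mL final) plus ATP (1.25 mM final); secreted IL-1B measured by AlphaLISA after 16 hr, decreased signal indicating inhibition.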
SW480 rereplic: induces DNA re-replication in SW480 colon adenocarcinoma cells; SW480 DNA re-replication, Hoechst DNA content imaging, 48 h; Potency, µM (highest dose often 46.1 µM), for inactives: top-dose re-replication activation, most hits filed as activators; actives 1.8% (n = 340,000); note: potency is the fitted concentration of half-maximal effect; % of control where 0% means no effect; nearly all actives have a fitted effect of over 55% in size
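Compounds, transferred as 23 nL by pin tool, were incubated with cells for 48 hr; DNA content per nucleus was then quantified by Hoechst staining and fluorescence plate imaging.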
MCF10A rerep: DNA re-replication induction in MCF 10a cells; MCF 10A DNA re-replication, Hoechst nuclear intensity, 48 h; Potency, µM (series often up to 46.1 µM), for the others: at the highest dose activity, positive = re-replication, actives largely listed as activators; actives 2.9% (n = 350,000); note: potency is the fitted concentration of half-maximal effect; % of control where 0% means no effect; nearly all actives have a fitted effect of over 50% in size
An asterisk follows results filed as active; ! = repeats disagree; [ ] = another dose, or the depositor's remark. Unless noted, calls come from the whole dose curve; as a rule, active = well fitted curve in the direction sought with a large enough effect; inconclusive = small, poorly fitted or top-dose-only effect, or another doubt; inactive = no such curve, though single readings can be large; an effect the other way counts as inactive or inconclusive.

How did COc1ccc(CN=Cc2[nH]c3ccc(Br)c(Cl)c3c2O)cc1 do in these assays?
TDP1 cell CPT: inconclusive; Chronic BCR inh: 7.6%; TDP1 cell noCPT: inconclusive; IL-1B inflam inh: 28.8; SW480 rereplic: inconclusive; MCF10A rerep: inconclusive

How did CCOC(=O)N1C2=NC(C(=O)OC)=C(C(=O)OC)[C@@H]3N(Cc4ccccc4)c4ccccc4[C@]23C[C@H]1C(=O)OC do in these assays?
TDP1 cell CPT: 18.4µM*; TDP1 cell noCPT: inconclusive; IL-1B inflam inh: 17.9; SW480 rereplic: 9.0%; MCF10A rerep: -2.8%

How did CNS(=O)(=O)c1cn(CC(=O)N(C)Cc2ccccc2)cc1S(=O)(=O)NC do in these assays?
TDP1 cell CPT: 5.2%; Chronic BCR inh: -1.8%; TDP1 cell noCPT: 3.6%; IL-1B inflam inh: -18.3; SW480 rereplic: 8.9%; MCF10A rerep: 0.9%

Results for Cc1ccc(N/N=C(\Cc2nc3ccccc3[nH]2)c2ccccc2)cc1 ?
TDP1 cell CPT: 0.82µM*; Chronic BCR inh: 23.1µM*; TDP1 cell noCPT: 0.651µM*; IL-1B inflam inh: 0.1; SW480 rereplic: 1.84µM*; MCF10A rerep: inconclusive

How did COc1ccc(NC(=O)CC2C(=O)Nc3ccccc3N2CC(=O)N2CCCC2)cc1 (configuration not stated) do in these assays?
TDP1 cell CPT: 3.1%; Chronic BCR inh: inconclusive; TDP1 cell noCPT: 16.6%; IL-1B inflam inh: 35.1; SW480 rereplic: 2.2%; MCF10A rerep: 2.8%

How did Cc1ccc(NC(=S)N2CCC(c3nc4ccccc4s3)CC2)cc1C do in these assays?
TDP1 cell CPT: inconclusive; Chronic BCR inh: -7.2%; TDP1 cell noCPT: inconclusive; IL-1B inflam inh: -65.2*; SW480 rereplic: -5.5%; MCF10A rerep: -1.7%

Results for COc1ccccc1C(=O)NC(C)c1cccc2ccccc12 (configuration not stated) ?
TDP1 cell CPT: 8.2µM*; Chronic BCR inh: -1.8%; TDP1 cell noCPT: 3.66µM*; IL-1B inflam inh: -23.9; SW480 rereplic: -21.3%; MCF10A rerep: inconclusive

How did CCOC(=O)c1c(C)[nH]c(CCC(=O)Nc2cc(C)cc(C)c2)c1C do in these assays?
TDP1 cell CPT: inconclusive; TDP1 cell noCPT: 23.1µM*

Results for CCCCCCCCCCCC(=O)NC(C(=O)OCC)C(O)c1cccc([N+](=O)[O-])c1 (configuration not stated) ?
TDP1 cell CPT: 16.4µM*; Chronic BCR inh: 0.0%; TDP1 cell noCPT: 23.1µM*; IL-1B inflam inh: -79.4*; SW480 rereplic: inconclusive; MCF10A rerep: inconclusive

How did CCOc1ncccc1C(=O)OCC(=O)c1cc(OC)c(OC)c(OC)c1 do in these assays?
TDP1 cell CPT: 13.4%; Chronic BCR inh: inconclusive; TDP1 cell noCPT: 3.1%; IL-1B inflam inh: 31.5; SW480 rereplic: 2.1%; MCF10A rerep: -5.4%

How did Cc1c(NC(=S)NC(=O)c2cccc(Br)c2)c(=O)n(-c2ccccc2)n1C do in these assays?
TDP1 cell CPT: 33.2%; Chronic BCR inh: -9.2%; TDP1 cell noCPT: 11.3%; IL-1B inflam inh: 8.0; SW480 rereplic: 6.4%; MCF10A rerep: -0.2%

Results for Clc1ccc(-c2ccc(/C=N/Nc3nncc(-c4ccccc4)n3)o2)cc1 ?
TDP1 cell CPT: inconclusive; Chronic BCR inh: -2.2%; TDP1 cell noCPT: inconclusive; IL-1B inflam inh: 18.2; SW480 rereplic: -3.4%; MCF10A rerep: -1.7%

What do the screens show for `CCCS(=O)(=O)NCc1c(C)ncc2c1CCN(C(=O)c1ccc3[nH]c4c(c3c1)CCCC4)C2`?
TDP1 cell CPT: 3.6%[9.04 µM]; TDP1 cell noCPT: inconclusive

Results for N#Cc1cc(C#N)c(N2CCN(c3cccc(Cl)n3)CC2)nc1N ?
TDP1 cell CPT: inconclusive; Chronic BCR inh: inconclusive; TDP1 cell noCPT: inconclusive; IL-1B inflam inh: -1.2; SW480 rereplic: 19.6%; MCF10A rerep: 3.26µM*

Results for CC1(C)COC(c2cc3c(cc2Br)OCO3)OC1 ?
TDP1 cell CPT: -16.6%; TDP1 cell noCPT: -18.7%; IL-1B inflam inh: 20.8; SW480 rereplic: -6.3%; MCF10A rerep: 1.0%

What do the screens show for `Cc1sc2ncnc(NCC3(N4CCOCC4)CCCCC3)c2c1C`?
TDP1 cell CPT: 20.6µM*; Chronic BCR inh: 10.9%; TDP1 cell noCPT: 23.1µM*; IL-1B inflam inh: 2.8; SW480 rereplic: -2.7%; MCF10A rerep: 9.2%

What do the screens show for `O=S(=O)(c1cnc(Cl)c(Br)c1)N1CCCCCC1`?
TDP1 cell CPT: -2.4%; Chronic BCR inh: inconclusive; TDP1 cell noCPT: -28.7%; IL-1B inflam inh: -103.7*; SW480 rereplic: 0.0%; MCF10A rerep: inconclusive

Results for COc1ccc(S(=O)(=O)Cc2ccccc2)cc1N ?
TDP1 cell CPT: 9.2µM*; Chronic BCR inh: inconclusive; TDP1 cell noCPT: inconclusive; IL-1B inflam inh: 0.7; SW480 rereplic: 6.51µM*; MCF10A rerep: inconclusive

Results for COc1cc2c(cc1OC)CN(C(=O)/C=C/c1ccc([N+](=O)[O-])cc1)CC2 ?
TDP1 cell CPT: 18.4µM*; Chronic BCR inh: 0.2%; TDP1 cell noCPT: 16.4µM*; IL-1B inflam inh: -5.0; SW480 rereplic: -8.4%; MCF10A rerep: 18.3%

What do the screens show for `CCOc1ccc(-c2nc(CCl)cs2)cc1OC`?
TDP1 cell CPT: 10.3µM*; Chronic BCR inh: -3.0%; TDP1 cell noCPT: 13µM*; IL-1B inflam inh: -25.5; SW480 rereplic: -3.9%; MCF10A rerep: -1.7%

What do the screens show for `COc1ccc(CC(=O)Nc2ccc3nc(Nc4cccc(Cl)c4)cc(C)c3c2)cc1OC`?
TDP1 cell CPT: 18.4µM*; TDP1 cell noCPT: 16.4µM*

What do the screens show for `CCOc1ccccc1NC(=O)COC(=O)c1c(CC)noc1C`?
TDP1 cell CPT: -9.4%; Chronic BCR inh: -2.8%; TDP1 cell noCPT: -22.4%; IL-1B inflam inh: 11.3; SW480 rereplic: 4.0%; MCF10A rerep: 12.3%

What do the screens show for `C=CC[C@H](CC(=O)NCCO)C(=O)N[C@H](COC(=O)[C@@H](CC=C)Cc1ccc(F)cc1)C(C)(C)C`?
TDP1 cell CPT: inconclusive; Chronic BCR inh: 7.1%; TDP1 cell noCPT: 18.4µM*; IL-1B inflam inh: -10.1; SW480 rereplic: 0.8%; MCF10A rerep: inconclusive

What do the screens show for `O=C(C[C@@H]1C/C=C\CC[C@H](Cc2ccc(F)cc2)C(=O)OC[C@@H](Cc2ccccc2)NC1=O)NCCO`?
TDP1 cell CPT: inconclusive; Chronic BCR inh: 0.1%; TDP1 cell noCPT: inconclusive; IL-1B inflam inh: 7.6; SW480 rereplic: 1.2%[9.22 µM]; MCF10A rerep: -6.2%
